Inconclusive results are not listed. Activity calls are given as the source filed them. The call rests on the fitted dose curve; in most records, active means well fitted curve in the direction sought with a large enough effect; inconclusive means small, poorly fitted or top-dose-only effect, or another doubt; inactive means no such curve, though single readings can be large; an effect the other way counts as inactive or inconclusive.
Key:
[1] = Quantitative highthroughput screen to assess conditional lethalithy of NOMO1 cells grown in RPMI1640 with untreated serum (RPMI+s) (AID 1963876); further: nearly all actives have a fitted effect of over 35% in size; further: potency means the concentration at half of the fitted maximal effect;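 on viability: 100% = DMSO wells and 0% = empty wells without cells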
Summary of the method: (§1)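 Each medium arm—HPLM with 10% dialyzed FBS, or RPMI1640 with 5 mM glucose and 10% untreated or dialyzed FBS—was screened against an 11-point, 3-fold compound titration for 48 h at 37 °C, with CellTiter-Glo luminescence as endpoint.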

[2] = Quantitative highthroughput screen to assess conditional lethalithy of NOMO1 cells grown in RPMI1640 with dialyzed fetal bovine serum (RPMI+ds) (AID 1963877); further: nearly all actives have a fitted effect of over 30% in size; further: potency means the concentration at half of the fitted maximal effect;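 on viability: series mostly up to about 46 µM; 100% = DMSO control wells and 0% = empty wells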
Summary of the method: as §1

[3] = Quantitative highthroughput screen to assess conditional lethalithy of NOMO1 cells grown in Human Plasma-Like Medium with dialyzed fetal bovine serum (HPLM+ds) (AID 1963878); further: nearly all actives have a fitted effect of over 35% in size; further: potency means the concentration at half of the fitted maximal effect;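 on viability: 100% = DMSO wells and 0% = empty wells on each plate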
Summary of the method: as §1

[4] = Quantitative highthroughput screen to assess conditional lethalithy of P12 Ichikawa cells grown in Human Plasma-Like Medium with dialyzed fetal bovine serum (HPLM+ds) (AID 1963879); conditions: Potency: viability; further: nearly all actives have a fitted effect of over 35% in size; further: potency means the concentration at half of the fitted maximal effect; on viability: series mostly up to about 46 µM
Summary of the method: as §1

[5] = Quantitative highthroughput screen to assess conditional lethalithy of P12 Ichikawa cells grown in RPMI1640 with dialyzed fetal bovine serum (RPMI+ds) (AID 1963880); conditions: Potency: P12-Ichikawa viability; further: nearly all actives have a fitted effect of over 35% in size; further: potency means the concentration at half of the fitted maximal effect;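 on viability: 100% = DMSO wells and 0% = empty wells on each plate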
Summary of the method: as §1

[6] = Quantitative highthroughput screen to assess conditional lethalithy of P12 Ichikawa cells grown in RPMI1640 with untreated serum (RPMI+s) (AID 1963881); conditions: Potency: viability; further: nearly all actives have a fitted effect of over 35% in size; further: potency means the concentration at half of the fitted maximal effect;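 on viability: series mostly up to about 46 µM; 100% = DMSO wells and 0% = empty wells without cells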
Summary of the method: as §1

[7] = Quantitative highthroughput screen to assess conditional lethalithy of SEM cells grown in Human Plasma-Like Medium with dialyzed fetal bovine serum (HPLM+ds) (AID 1963882); further: nearly all actives have a fitted effect of over 35% in size; further: potency means the concentration at half of the fitted maximal effect; on viability: series mostly up to about 46 µM
Summary of the method: as §1

[8] = Quantitative highthroughput screen to assess conditional lethalithy of SEM cells grown in RPMI1640 with unreated serum (RPMI+s) (AID 1963883); further: nearly all actives have a fitted effect of over 35% in size; further: potency means the concentration at half of the fitted maximal effect;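 on viability: 100% = DMSO wells and 0% = empty wells without cells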
Summary of the method: as §1

[9] = Quantitative highthroughput screen to assess conditional lethalithy of SEM cells grown in RPMI1640 with dialyzed fetal bovine serum (RPMI+ds) (AID 1963884); further: nearly all actives have a fitted effect of over 35% in size; further: potency means the concentration at half of the fitted maximal effect;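 on viability: series mostly up to about 46 µM; 100% = DMSO control wells and 0% = empty wells without cells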
Summary of the method: as §1

[10] = Cellular viability qHTS for adrenocortical cancer (ACC) cell line SW-13 (AID 1963989); conditions: SW-13 ACC cells viability, CellTiter-Glo, 48 h; activity (max response): hits give low values; further: nearly all actives have a fitted effect of over 65% in size; further: potency means the concentration at half of the fitted maximal effect;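 on activity (max response): cells grown in serum-free medium with ITS supplement; on the % scale 0 is the no-effect control and ±100 the full control effect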
Summary of the method: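 Compound titrations (up to 46 uM final, in DMSO) were applied to SW-13 cells for 48 h at 37C/5% CO2. Reading used CellTiter-Glo after 20 min at room temperature; fitted curves yielded IC50 and efficacy.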

[11] = Cellular viability qHTS for adrenocortical cancer (ACC) cell line NCI-H295R (AID 1963990);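 further: 0% = DMSO only wells and -100% = full killing with cytotoxic reference compound; nearly all actives have a fitted effect of over 60% in size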
Summary of the method: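 Readout: CellTiter-Glo luminescence, 20 min RT. Exposure: 48 h, 37C/5% CO2. Cells: NCI-H295R, ITS-DMEM serum-free. Range: up to 46 uM. Analysis: 4PL fit, IC50 plus efficacy.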

COC(=O)N1CCN(Cc2cccc(NC(=O)Nc3ccc(C)nc3)c2F)CC1
inactive: Potency [1] | Potency [2] | Potency [3] | Potency [4] | Potency [5] | Potency [6] | Potency [7] | Potency [8] | Potency [9] | activity (max response) [10] -16.4% | Potency [11]

CCOC(=O)C1=C(C)NC(=S)NC1c1cccc(O)c1 (stereo not drawn)
active: Potency [1] 0.148 µM | Potency [2] 0.264 µM | Potency [3] 0.235 µM | Potency [4] 0.187 µM | Potency [5] 0.296 µM | Potency [6] 0.148 µM | Potency [7] 0.0743 µM | Potency [8] 0.132 µM | Potency [9] 0.166 µM
inactive: Potency [11]

Cc1csc(NC(=O)c2sc3nc4c(c(C(F)(F)F)c3c2N)CCC4)n1
inactive: Potency [1] | Potency [2] | Potency [3] | Potency [4] | Potency [5] | Potency [6] | Potency [7] | Potency [8] | Potency [9] | activity (max response) [10] -2.72% | Potency [11]

N#CC(c1ccnc(NCCc2cccnc2)n1)c1nc2ccccc2s1 (stereo not drawn)
active: Potency [10] 25.1 µM
inactive: Potency [1] | Potency [2] | Potency [3] | Potency [4] | Potency [5] | Potency [6] | Potency [7] | Potency [8] | Potency [9]

CC(C)(F)C[C@H](N[C@@H](c1ccc(-c2ccc(S(C)(=O)=O)cc2)cc1)C(F)(F)F)C(=O)NC1(C#N)CC1
inactive: Potency [1] | Potency [2] | Potency [3] | Potency [4] | Potency [5] | Potency [6] | Potency [7] | Potency [8] | Potency [9] | Potency [11]

C=CC(=O)Nc1cccc(Nc2nc(NC3CCC(N(C)C)CC3)nc3c2ncn3C(C)C)c1 (stereo not drawn)
active: Potency [1] 2.96 µM | Potency [2] 2.35 µM | Potency [3] 2.35 µM | Potency [4] 3.32 µM | Potency [5] 4.18 µM | Potency [6] 3.32 µM | Potency [7] 1.05 µM | Potency [8] 2.09 µM | Potency [9] 1.05 µM

COc1cc2c(cc1OC)C1CC(=O)C(CC(C)C)CN1CC2 (stereo not drawn)
inactive: Potency [1] | Potency [2] | Potency [3] | Potency [4] | Potency [5] | Potency [6] | Potency [7] | Potency [8] | Potency [9] | activity (max response) [10] -1.87% | Potency [11]

CC(C)(C)c1cc(C(=O)O)c(NC(=O)Nc2ccc3[nH]ncc3c2)s1
inactive: Potency [1] | Potency [2] | Potency [3] | Potency [4] | Potency [5] | Potency [6] | Potency [7] | Potency [8] | Potency [9] | activity (max response) [10] -7.47% | Potency [11]

COC(=O)C1=C(C)NC(C)=C(C(=O)OC(C)C)C1c1cccc2nonc12 (stereo not drawn)
inactive: Potency [1] | Potency [2] | Potency [3] | Potency [4] | Potency [5] | Potency [6] | Potency [7] | Potency [8] | Potency [9] | activity (max response) [10] 6.25%

Source: PubChem BioAssay (NCATS)
